The whole screen tested about 340,000 compounds, of which about 1,000 (0.29%) were called active. Shown is part of a subset that was picked to be rich in actives. Values without a mark were called inactive.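 Rule for the calls: active = mean replicate activation score at least 90 and every replicate individually at or above 90; inconclusive = only one of the two criteria met; inactive = neither criterion met.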
Test: miR-122 Renilla sensor signal increase in Huh7, primary screen, miR-122 inhibitor project, cell-based, single point, plate reader (AID 602342);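 note: higher luciferase means less miR-122 activity so hits act as miR-122 inhibitors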
Conditions: Huh7 miR-122 Renilla luciferase sensor, 48 h, active compounds read high, neutral wells = 0, positive control = 100

COc1ccc(C(=O)N2C[C@@H]3[C@H](c4ccccc42)[C@H](CO)N3Cc2ccc3c(c2)OCO3)cc1
activation (reporter increase) (at 16.7 µM unless noted): 247% (active)

COc1ccccc1NC(=O)N1C[C@H]2[C@@H](c3ccccc31)[C@H](CO)N2Cc1ccc2c(c1)OCO2
activation (reporter increase) (at 16.7 µM unless noted): 28.6%

COc1cccc(CN2[C@H](CO)[C@@H]3c4ccccc4N(C(=O)c4ccncc4)C[C@@H]32)c1
activation (reporter increase) (at 16.7 µM unless noted): 46.9%

O=C(c1ccncc1)N1C[C@H]2[C@@H](c3ccccc31)[C@H](CO)N2C(=O)c1ccccn1
activation (reporter increase) (at 16.7 µM unless noted): -28.6%

C/C=C/c1ccc([C@H]2[C@@H](CO)N(S(C)(=O)=O)[C@@H]2CN(C)C(=O)CC)cc1
activation (reporter increase) (at 16.7 µM unless noted): 6.25%

CN1C(=O)c2cc(NS(=O)(=O)c3ccc(Cl)cc3)ccc2OC[C@@H]2O[C@H](CC(=O)O)CC[C@@H]21
activation (reporter increase) (at 16.7 µM unless noted): 5.56%

O=C(Nc1ccc2c(c1)[C@H]1C[C@@H](CC(=O)N3CCc4ccccc4C3)O[C@H](CO)[C@H]1O2)Nc1ccccc1F
activation (reporter increase) (at 16.7 µM unless noted): -7.95%

CO[C@@H]1CN(C)C(=O)c2ccc(NS(=O)(=O)c3ccc(Cl)cc3)cc2OC[C@@H](C)N(C)C[C@H]1C
activation (reporter increase) (at 16.7 µM unless noted): -8.17%

COC(=O)c1ccc(C(=O)Nc2cc(Cl)ccc2Cl)cc1NC(=O)c1ccccc1C
activation (reporter increase) (at 16.7 µM unless noted): -1.04% [at 12.5 µM]

C=CCNC(=O)c1ccccc1NC(=O)c1ccc(Cl)c(S(=O)(=O)Nc2cccc(C)c2C)c1
activation (reporter increase) (at 16.7 µM unless noted): 155% [at 12.5 µM] (active)

Cc1ccc(C(=O)Nc2ccccc2C(=O)NC2CCCCC2)cc1S(=O)(=O)N1CCOCC1
activation (reporter increase) (at 16.7 µM unless noted): -2.85% [at 12.5 µM]

CCC(=O)N(C)C[C@@H]1Oc2ncc(C#C[C@H](C)O)cc2C(=O)N([C@@H](C)CO)C[C@@H]1C
activation (reporter increase) (at 16.7 µM unless noted): 1.39%

Cc1ccccc1S(=O)(=O)N1C[C@H](O)COC[C@H]2O[C@H](CC(=O)N3CCCCC3)CC[C@@H]21
activation (reporter increase) (at 16.7 µM unless noted): 8.99%

Cc1cccc(CNS(=O)(=O)c2ccc(-c3cnc(C4CC4)o3)cc2)c1
activation (reporter increase) (at 16.7 µM unless noted): 3.02% [at 12.5 µM]

COc1ccc(CNS(=O)(=O)c2ccc(-c3cnc(C4CC4)o3)cc2)cc1
activation (reporter increase) (at 16.7 µM unless noted): -3.38% [at 12.5 µM]

Cc1cccc(NS(=O)(=O)c2ccc(-c3cnc(C4CC4)o3)cc2)c1
activation (reporter increase) (at 16.7 µM unless noted): 186% [at 12.5 µM] (active)

C[C@@H]1CN([C@H](C)CO)C(=O)c2cccc(NS(=O)(=O)c3ccc(F)cc3)c2O[C@H]1CN(C)Cc1ccc(Oc2ccccc2)cc1
activation (reporter increase) (at 16.7 µM unless noted): 3.49%

O=C(NC1CCCC1)[C@H]1[C@H](CO)[C@H]2Cn3c(ccc(-c4ccccc4)c3=O)[C@H]2N1CCc1ccccc1
activation (reporter increase) (at 16.7 µM unless noted): -0.306%

C[C@H](CO)N1C[C@H](C)[C@H](CN(C)C(=O)Nc2ccccc2C(F)(F)F)OCc2cn(nn2)CCCC1=O
activation (reporter increase) (at 16.7 µM unless noted): -4.03%

N=c1n(Cc2ccc(Cl)cc2)c2ccccc2n1CC(O)c1ccco1 (configuration not stated)
activation (reporter increase) (at 16.7 µM unless noted): 262% [at 12.5 µM] (active)

Cn1c(=N)n(CC(O)c2cccs2)c2ccccc21 (configuration not stated)
activation (reporter increase) (at 16.7 µM unless noted): -2.61% [at 12.5 µM]

C[C@H](CO)N1C[C@H](C)[C@@H](CN(C)C(=O)Nc2ccc3c(c2)OCO3)OCCCC[C@H](C)Oc2ccc(NC(=O)Nc3ccc(F)cc3)cc2C1=O
activation (reporter increase) (at 16.7 µM unless noted): -4.3%

Cc1noc(C)c1S(=O)(=O)N(C)C[C@@H]1OCCCC[C@H](C)Oc2ccc(NC(=O)Nc3ccc4c(c3)OCO4)cc2C(=O)N([C@H](C)CO)C[C@H]1C
activation (reporter increase) (at 16.7 µM unless noted): -8.18%

O=C(Nc1ccccc1)[C@@H]1[C@@H](CO)[C@@H]2Cn3c(cccc3=O)[C@@H]2N1C(=O)C1CC1
activation (reporter increase) (at 16.7 µM unless noted): -0.104%

C[C@@H]1CN([C@H](C)CO)C(=O)c2cc(NC(=O)c3ccccc3)ccc2O[C@@H](C)CCCCO[C@H]1CN(C)C(=O)c1ccncc1
activation (reporter increase) (at 16.7 µM unless noted): -8.54%

C[C@H]1CN([C@@H](C)CO)C(=O)Cc2cc(NS(=O)(=O)c3ccccc3)ccc2O[C@H]1CN(C)Cc1ccc(C(=O)Nc2ccccc2N)cc1
activation (reporter increase) (at 16.7 µM unless noted): 71.5%

C[C@H]1CN([C@@H](C)CO)C(=O)Cc2cc(NS(=O)(=O)c3ccccc3)ccc2O[C@@H]1CN(C)Cc1ccc(C(=O)Nc2ccccc2N)cc1
activation (reporter increase) (at 16.7 µM unless noted): -6.43%

C[C@H](CO)N1C[C@H](C)[C@@H](CN(C)S(=O)(=O)c2ccc(F)cc2)Oc2ccc(NC(=O)CCC(F)(F)F)cc2C1=O
activation (reporter increase) (at 12.5 µM): 1.48% | activation (reporter increase) (at 16.7 µM): -2.79%

COc1ccc(S(=O)(=O)N(C)C[C@@H]2Oc3ccc(NC(=O)CCC(F)(F)F)cc3C(=O)N([C@@H](C)CO)C[C@H]2C)cc1
activation (reporter increase) (at 16.7 µM unless noted): -0.455%

Cc1ccc(S(=O)(=O)N(C)C[C@H]2Oc3ccc(NC(=O)CCC(F)(F)F)cc3C(=O)N([C@@H](C)CO)C[C@H]2C)cc1
activation (reporter increase) (at 16.7 µM unless noted): 99.9% (active)

Cc1ccc(S(=O)(=O)Nc2ccc3c(c2)CC(=O)N([C@@H](C)CO)C[C@H](C)[C@H](CN(C)Cc2ccc(C(=O)Nc4ccccc4N)cc2)O3)cc1
activation (reporter increase) (at 16.7 µM unless noted): 252% (active)

COCC(=O)Nc1ccc2c(c1)C(=O)N(C)[C@H]1CC[C@H](CC(=O)Nc3ccccc3)O[C@H]1CO2
activation (reporter increase) (at 16.7 µM unless noted): 1.21%

NCC[C@@H]1CC[C@@H](NC(=O)C2CCCC2)[C@H](CO)O1
activation (reporter increase) (at 16.7 µM unless noted): -3.47%

CC(C)C#Cc1ccc([C@@H]2[C@@H](CO)N3CCCCN(C(=O)c4ccc5c(c4)OCO5)C[C@H]23)cc1
activation (reporter increase) (at 16.7 µM unless noted): -24%

Cc1c(-c2ccccc2)cn2c1-c1ccc(C)n1CC2
activation (reporter increase) (at 16.7 µM unless noted): 248% [at 12.5 µM] (active)

C[C@H]1CCCCO[C@H](CN(C)S(=O)(=O)c2cn(C)cn2)[C@@H](C)CN([C@@H](C)CO)C(=O)c2cc(NC(=O)C3CCCCC3)ccc2O1
activation (reporter increase) (at 16.7 µM unless noted): 1.57%

CCCNC(=O)N(C)C[C@@H]1Oc2ncc(C#CC(C)C)cc2C(=O)N([C@H](C)CO)C[C@H]1C
activation (reporter increase) (at 16.7 µM unless noted): -5.52%

CN1c2ccc(-c3ccccc3)cc2[C@H]2[C@H](CCN2C(=O)c2ccc3c(c2)OCO3)[C@H]1CO
activation (reporter increase) (at 16.7 µM unless noted): 72.9%

CC(C)CNS(=O)(=O)c1ccc(OCC(=O)Nc2ccc3c(c2)OCO3)c(Cl)c1
activation (reporter increase) (at 16.7 µM unless noted): 303% [at 12.5 µM] (active)

O=C(COc1ccc(Cl)cc1)Nc1ccc2c(c1)OCO2
activation (reporter increase) (at 16.7 µM unless noted): -4.55% [at 12.5 µM]

CC(C)CNS(=O)(=O)c1ccc(C(=O)Nc2ccc3c(c2)OCO3)cc1
activation (reporter increase) (at 16.7 µM unless noted): 39.9% [at 12.5 µM]
